In the library only some 6.8% were active in any assay of this set; here they are far more common.
C diff HTS = inhibitors of Clostridium difficile growth; AID 1259249; 0.25% of 86,000 active; Clostridium difficile clinical isolate growth, OD600, 24 h; hits give low values; growth activity, negative = inhibition, % at 16 µg/mL (by protocol);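 active means mean growth activity at or below -80% and every replicate also at or below -80%; inconclusive means mean at or below -80% but some replicate above -80%; inactive means mean growth activity above -80%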
T cruzi growth-1 = blocks T. cruzi growth in NIH3T3 culture; T. cruzi beta-gal in NIH3T3, GalScreen luminescence, 90 h; inhibition, % at 8.34 µM; 5.9% of 77,000 active; AID 624255;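 active means mean inhibition above about 93%, with at least 55% of replicates each passing it, limit read from the data, passing the limit was not always enough; inconclusive means only one of those two conditions holds; inactive means neither condition holds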
Pf Dd2 inh = inhibitors of Plasmodium falciparum Dd2 growth; 2.3% of 94,000 active; P. falciparum Dd2 growth, SYBR Green, 72 h; hits give low values; activity change, % at 10 µM; in the data active means activity change below about -80%; inconclusive means no clear call, values can overlap the other calls
T cruzi growth-2 = blocks T. cruzi growth in NIH3T3 host cells; shares compounds with T cruzi growth-1; T. cruzi beta-gal in NIH3T3, GalScreen luminescence, 90 h; inhibition, % at 8.35 µM; 72% of 5,600 active;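 active means mean replicate inhibition above about 95% and at least 55% of replicates individually reaching it, limit read from the data; inconclusive means only one of the two criteria is met; inactive means neither criterion is met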
T cruzi growth-3 = blocks T. cruzi growth in NIH3T3 host cells | T. cruzi beta-gal in NIH3T3, GalScreen luminescence, 90 h | shares compounds with T cruzi growth-1 | inhibition, % at 2.09 µM | 21% of 5,600 active;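 active means mean inhibition above about 95%, with at least 55% of replicates also reaching it, limit read from the data; inconclusive means meets just one of the two conditions; inactive means meets neither condition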
NIH3T3 tox = NIH/3T3 (mouse) viability loss. shares compounds with T cruzi growth-1. NIH/3T3 viability, CellTiter-Glo ATP luminescence, 90 h. cytotoxicity (signal decrease), % at 8.35 µM. 14% of 5,600 active;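 active means mean signal decrease across replicates above about 35% based on untreated-well scatter, with enough replicates individually passing, limit read from the data; inconclusive means no rule stated though some were filed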
NIH3T3 tox 2 = cytotoxicity in mouse NIH/3T3 fibroblasts | shares compounds with T cruzi growth-1 | NIH/3T3 viability, CellTiter-Glo ATP luminescence, 90 h | inhibition, % at 24.9 µM | 56% of 5,600 active | AID 651744;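 active means mean loss of cell viability signal at or above a set limit, and enough replicates individually reaching it; inconclusive means meets only the mean limit or only the replicate share; inactive means meets neither condition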
Each line names hits and unclear results; the compound was inactive in the other large screens (follow-up assays come after a bar, where shown).

Cc1noc(C)c1NC(=O)N(C)C[C@@H]1OCCCC[C@@H](C)Oc2ccc(NC(=O)c3ccncc3)cc2C(=O)N([C@H](C)CO)C[C@@H]1C	none
COCCN(C[C@H]1N[C@H](CO)[C@@H]1c1ccc(-c2cccc(F)c2)cc1)C(C)=O	none
C[C@@H](NC(=O)[C@H]1N[C@H]2c3ccc(-c4ccncc4)c(=O)n3C[C@H]2[C@@H]1CO)c1ccccc1	none
Cc1cccc(-c2ccc([C@@H]3[C@H]4CN(Cc5cncnc5)CCCCN4[C@H]3CO)cc2)c1	T cruzi growth-1 103 | T cruzi growth-2 inactive | T cruzi growth-3 inactive | NIH3T3 tox inactive | NIH3T3 tox 2 102
Cc1ccc(S(=O)(=O)Nc2ccc3c(c2)CC(=O)N([C@@H](C)CO)C[C@@H](C)[C@H](CN(C)C(=O)NC2CCCCC2)O3)cc1	none
O=S(=O)(c1cccs1)N1CCCCN2[C@H](CO)[C@H](c3ccc(Br)cc3)[C@@H]2C1	T cruzi growth-1 114 | T cruzi growth-2 100 | T cruzi growth-3 inactive | NIH3T3 tox inactive | NIH3T3 tox 2 30
Cc1ccc(S(=O)(=O)Nc2ccc3c(c2)C(=O)N([C@@H](C)CO)C[C@H](C)[C@H](CN(C)S(=O)(=O)c2ccc(C)cc2)OCCCC[C@H](C)O3)cc1	T cruzi growth-1 104.2 (no result: C diff HTS) | T cruzi growth-2 104.8 | T cruzi growth-3 inactive | NIH3T3 tox inactive | NIH3T3 tox 2 inactive
CCc1cnc(N2[C@H](C#N)[C@H](c3ccc(C4=CCCC4)cc3)[C@H]2CO)s1	none
C[C@@H]1CN([C@@H](C)CO)C(=O)Cc2cc(NS(=O)(=O)c3cn(C)cn3)ccc2O[C@@H]1CN(C)S(=O)(=O)c1cccs1	none
C[C@@H]1CN([C@H](C)CO)C(=O)c2cc(/C=C/c3ccccc3)cnc2O[C@@H]1CN(C)Cc1ccccc1	none
CO[C@H]1CN(C)C(=O)c2ccc(NS(=O)(=O)c3ccc(C)cc3)cc2OC[C@@H](C)NC[C@H]1C	none
COC(=O)C[C@@H]1CC[C@@H]2[C@H](COc3ccc(NC(=O)C4CCOCC4)cc3C(=O)N2C)O1	none
COc1cccc(C#Cc2ccc3c(c2)O[C@H](CN(C)S(=O)(=O)c2ccccc2F)[C@H](C)CN([C@@H](C)CO)S3(=O)=O)c1	T cruzi growth-1 125 | T cruzi growth-2 109 | T cruzi growth-3 104 | NIH3T3 tox inactive | NIH3T3 tox 2 inactive
CCC(=O)N1CC2(CN(S(C)(=O)=O)C2)c2c(n(C)c3cc(OC)ccc23)[C@@H]1CO	none (no result: T cruzi growth-1)
CC1=C([C@H](O)c2ccccc2)[C@H](CO)n2c(=O)n(-c3ccccc3)c(=O)n2C1	none (no result: T cruzi growth-1, Pf Dd2 inh)
Cc1cc(C(=O)Nc2cccc3c2O[C@H](CN(C)Cc2ccc(C(=O)O)cc2)[C@@H](C)CN([C@H](C)CO)C3=O)n(C)n1	none (no result: T cruzi growth-1)
C[C@@H]1CN([C@H](C)CO)C(=O)Cc2cc(NC(=O)c3ccncc3)ccc2O[C@@H]1CN(C)Cc1ccccc1	none
C[C@@H]1CN([C@@H](C)CO)S(=O)(=O)c2ccc(C#C[C@@H](C)O)cc2O[C@@H]1CN(C)Cc1ccccn1	none
COCC(=O)N1CCCCN2[C@H](CO)[C@@H](c3ccc(C#Cc4ccc(OC)cc4)cc3)[C@H]2C1	none
CCCC#Cc1ccc([C@H]2[C@@H](C#N)N(C(=O)C3CCC3)[C@@H]2CO)cc1	T cruzi growth-1 99 | T cruzi growth-2 102 | T cruzi growth-3 100 | NIH3T3 tox inactive | NIH3T3 tox 2 inactive
O=C(C[C@H]1CC[C@H]2[C@@H](COC[C@H](O)CN2Cc2cccc(Cl)c2)O1)NCC1CCCCC1	none (no result: Pf Dd2 inh)
CC(C)C#Cc1ccc2c(c1)O[C@H](CN(C)C(=O)Nc1ccccc1)[C@@H](C)CN([C@H](C)CO)S2(=O)=O	none (no result: T cruzi growth-1)
Cc1ccc(OC(=O)N(C)C[C@@H]2OCc3ccccc3-c3ccccc3C(=O)N([C@@H](C)CO)C[C@H]2C)cc1	none (no result: C diff HTS)
CC(C)CC#Cc1ccc([C@H]2[C@@H](CO)N3CCCCN(C(=O)Nc4ccccc4)C[C@@H]23)cc1	T cruzi growth-1 106 | T cruzi growth-2 98 | T cruzi growth-3 103 | NIH3T3 tox inactive | NIH3T3 tox 2 87
Cc1cc(C(=O)Nc2cccc3c2O[C@@H](CN(C)Cc2ccc(C(F)(F)F)cc2)[C@@H](C)CN([C@@H](C)CO)C3=O)n(C)n1	T cruzi growth-1 96 | T cruzi growth-2 inactive | T cruzi growth-3 inactive | NIH3T3 tox inactive | NIH3T3 tox 2 inconclusive
N#C[C@@H]1[C@H](c2ccc(C#Cc3cccc(F)c3)cc2)[C@@H](CO)N1C(=O)C1CCC1	T cruzi growth-1 107 | T cruzi growth-2 103 | T cruzi growth-3 108 | NIH3T3 tox inactive | NIH3T3 tox 2 80
CCS(=O)(=O)N[C@@H]1CC[C@@H](CC(=O)NCc2ccccn2)O[C@@H]1CO	none (no result: C diff HTS)
C[C@H]1CN([C@@H](C)CO)C(=O)c2cccc(NC(=O)C3CCOCC3)c2O[C@H]1CN(C)Cc1ccc(-c2ccccc2)cc1	none
COc1ccccc1C#Cc1ccc2c(c1)O[C@@H](CN(C)C)[C@@H](C)CN([C@H](C)CO)S2(=O)=O	none (no result: T cruzi growth-1)
COCC(=O)N(C)C[C@H]1Oc2ncc(C#CCC3CCCC3)cc2C(=O)N([C@@H](C)CO)C[C@H]1C	none
C[C@@H]1CN([C@@H](C)CO)C(=O)c2cc(NS(=O)(=O)c3ccc(Cl)cc3)ccc2O[C@H]1CN(C)Cc1ccc(Oc2ccccc2)cc1	none
CC(C)C#Cc1ccc([C@H]2[C@@H](CO)N(C(=O)c3cccc(F)c3)[C@H]2C#N)cc1	none
CCC(=O)N(C)C[C@@H]1Oc2cc(C#CC3CCCCC3)ccc2S(=O)(=O)N([C@@H](C)CO)C[C@H]1C	T cruzi growth-1 114 | T cruzi growth-2 98 | T cruzi growth-3 inactive | NIH3T3 tox inactive | NIH3T3 tox 2 80
COc1ccc(S(=O)(=O)Nc2ccc3c(c2)C(=O)N([C@@H](C)CO)C[C@H](C)[C@@H](CN(C)C(=O)Nc2ccccc2)O3)cc1	none
Cc1cccc(CN(C)C[C@@H]2Oc3ncc(/C=C/c4ccccc4)cc3C(=O)N([C@H](C)CO)C[C@@H]2C)c1	none (no result: C diff HTS)
C[C@H]1CN([C@@H](C)CO)C(=O)c2cc(NC(=O)CCCCCC(=O)Nc3ccccc3N)ccc2O[C@H]1CN(C)Cc1ccc(C(F)(F)F)cc1	none
O=C(NCC1CC1)[C@H]1[C@H](CO)[C@H]2Cn3c(ccc(-c4cccc(F)c4)c3=O)[C@H]2N1CC1CC1	none
Cc1noc(C)c1NC(=O)N(C)C[C@H]1Oc2ccc(NC(=O)C3CC3)cc2CC(=O)N([C@@H](C)CO)C[C@@H]1C	none
CC(C)NC(=O)Nc1cccc2c1O[C@@H](CN(C)Cc1ccc(C(=O)Nc3ccccc3N)cc1)[C@@H](C)CN([C@H](C)CO)C2=O	none (no result: T cruzi growth-1)

High-throughput results deposited in PubChem BioAssay by Broad Institute.
